Structures are written as SMILES. About 83,000 compounds went through this panel and 20% of them were active in at least one assay; those are over-represented in the sample as a whole.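 Single-dose data. Exposure time 48 hours. Values below 10 considered active.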 Values without a mark were called inactive. Active and inactive are the calls of the source.

Some test systems named below: DU-145 prostate; K-562 leukemia; MALME-3M melanoma; MDA-MB-231 breast; RXF 393 renal; SF-268 CNS; SF-295 CNS; SF-539 CNS; UACC-257 melanoma; M14 melanoma; HCT-15 colon; HT29 colon; SNB-75 CNS; SNB-19 CNS; U251 CNS; PC-3 prostate; SK-MEL-5 melanoma; UACC-62 melanoma; LOX IMVI melanoma; SK-MEL-28 melanoma.
Common to all, as to experiment: NCI-60 one-dose screen, 48 h (100 = growth as untreated, 0 = no growth, -100 = all killed)
Common to all, as to conditions: 10 µM

Consider `NC1=NC(c2ccccc2)C2=C(N1)/C(=C/c1ccccc1)CCC2` (stereo not given), for which the growth in the test with DU-145 prostate was 117%; in the test on K-562 leukemia it was 76.4%; in the test on MALME-3M melanoma, 103%; in the test with MDA-MB-231 breast it was 101%; in the test on RXF 393 renal it was 101%; in the test on SF-268 CNS, 91.7%. In addition, the growth in the test on SF-295 CNS is 95%; in the test on SF-539 CNS, 92.8%; in the test with UACC-257 melanoma, 83.8%; in the test on M14 melanoma, 61.9%; with HCT-15 colon, 84.9%; with HT29 colon, 32.2%. Further, the growth was 85.6% in the test with SNB-75 CNS; 97.5% with SNB-19 CNS; 34.8% in the test on U251 CNS; 78.7% with PC-3 prostate; 98.9% in the test on SK-MEL-5 melanoma; 77.5% with UACC-62 melanoma. Further, the growth is -4.8% (active) with LOX IMVI melanoma and 102% with SK-MEL-28 melanoma.
With `COc1ccc(-c2cc(-c3ccc(Cl)cc3)nc(SCCCCCCC(=O)NO)n2)cc1OC`, the growth with DU-145 prostate was 82.4%; with K-562 leukemia, 36.1%; in the test with MALME-3M melanoma, 42.5%; with MDA-MB-231 breast it was 70.8%; in the test on RXF 393 renal it was 57.5%; in the test on SF-268 CNS, 91.9%. In addition, the growth with SF-295 CNS is 77.1%; in the test on SF-539 CNS, 58.4%; with UACC-257 melanoma, 72.1%; with M14 melanoma, 44.4%; with HCT-15 colon, 30.5%; in the test on HT29 colon, 46.7%. The growth in the test on SNB-75 CNS was 34%; in the test on SNB-19 CNS, 60.6%; in the test with U251 CNS it was 59.8%; with PC-3 prostate, 58.6%; in the test with SK-MEL-5 melanoma, 1.04% (active); in the test with UACC-62 melanoma it was 28.1%. Also, the growth in the test on LOX IMVI melanoma is 0.604% (active); in the test on SK-MEL-28 melanoma, 72.9%.
For `c1ccc(CSc2ncccc2-c2nnc(SCCN3CCOCC3)o2)cc1`, the growth is 112% in the test with DU-145 prostate; 117% with K-562 leukemia; 111% with MALME-3M melanoma; 114% with MDA-MB-231 breast; 123% with RXF 393 renal; 107% in the test on SF-268 CNS. Moreover, the growth with SF-295 CNS is 106%; in the test with SF-539 CNS it was 132%; in the test with UACC-257 melanoma it was 147%; in the test on M14 melanoma, 108%; in the test on HCT-15 colon, 105%; in the test on HT29 colon it was 111%. Moreover, the growth was 79.6% with SNB-75 CNS; 115% in the test with SNB-19 CNS; 117% in the test on U251 CNS; 111% with PC-3 prostate; 102% in the test with SK-MEL-5 melanoma; 113% in the test with UACC-62 melanoma. The growth with LOX IMVI melanoma is 108%; with SK-MEL-28 melanoma, 107%.
Consider `COc1cc(/C=C2\CCCC3=C2NC(N)=NC3c2cc(OC)c(OC)c(OC)c2)cc(OC)c1OC` (stereo not given), for which the growth is -9.85% (active) in the test on DU-145 prostate; 6.43% (active) in the test with K-562 leukemia; -42.5% (active) in the test with MALME-3M melanoma; 28.9% in the test on MDA-MB-231 breast; -88% (active) in the test with RXF 393 renal; 15.1% in the test with SF-268 CNS. Besides, the growth in the test with SF-295 CNS is -35.3% (active); with SF-539 CNS, 25.9%; in the test on UACC-257 melanoma it was -31.1% (active); with M14 melanoma it was -36.1% (active); in the test on HCT-15 colon, -4.55% (active); in the test on HT29 colon, -35.4% (active). The growth is 45.7% with SNB-75 CNS; 61.6% with SNB-19 CNS; -85.2% (active) with U251 CNS; 25.9% in the test with PC-3 prostate; -96.5% (active) with SK-MEL-5 melanoma; -41.1% (active) in the test with UACC-62 melanoma. Also, the growth is -46.7% (active) with LOX IMVI melanoma and 24.9% in the test on SK-MEL-28 melanoma.
For the compound `COc1cc(CNC(=O)C2CSC3(C)c4ccccc4C(=O)N23)cc(OC)c1OC` (stereo not given), the growth in the test on DU-145 prostate was 109%; in the test with K-562 leukemia it was 71.9%; in the test on MALME-3M melanoma it was 109%; in the test on MDA-MB-231 breast, 98.3%; in the test with RXF 393 renal, 98.7%; in the test with SF-268 CNS, 101%. For the same compound, the growth with SF-295 CNS is 104%; in the test with SF-539 CNS, 98.2%; with UACC-257 melanoma, 73.8%; in the test on M14 melanoma, 108%; in the test on HCT-15 colon it was 106%; in the test with HT29 colon it was 82.6%. Also, the growth with SNB-75 CNS is 97.5%; with SNB-19 CNS, 93%; with U251 CNS it was 82.7%; with PC-3 prostate it was 90%; in the test on SK-MEL-5 melanoma, 102%; in the test on UACC-62 melanoma it was 92.5%. For the same compound, the growth was 105% in the test on LOX IMVI melanoma and 103% in the test on SK-MEL-28 melanoma.
For the compound `O=C1CC(SC(=S)C2CCCC2=O)C(=O)N1` (stereo not given), the growth in the test with DU-145 prostate was 108%; in the test on K-562 leukemia, 98%; with MALME-3M melanoma it was 104%; in the test with MDA-MB-231 breast, 105%; in the test with RXF 393 renal, 115%; in the test with SF-268 CNS, 102%. The growth in the test on SF-295 CNS is 104%; in the test with SF-539 CNS, 104%; in the test on UACC-257 melanoma, 90.4%; in the test on M14 melanoma, 101%; in the test with HCT-15 colon, 98.1%; with HT29 colon, 103%. In addition, the growth in the test on SNB-75 CNS was 105%; with SNB-19 CNS, 94.7%; with U251 CNS, 97.1%; in the test on PC-3 prostate, 97.1%; with SK-MEL-5 melanoma it was 103%; with UACC-62 melanoma, 102%. Moreover, the figures for the growth in the test with LOX IMVI melanoma and in the test with SK-MEL-28 melanoma were 97.5% and 113%, respectively.
For the compound `CC(C)(C)OC(=O)N1CCc2c(sc3ncnc(N/N=C/c4cccc5ccccc45)c23)C1`, the growth in the test on DU-145 prostate is 49.7%; in the test on K-562 leukemia, 7.07% (active); in the test on MALME-3M melanoma it was 49.9%; in the test with MDA-MB-231 breast, 45.6%; with RXF 393 renal it was 2.63% (active); in the test with SF-268 CNS, 46.7%. The growth with SF-295 CNS was 1.31% (active); in the test with SF-539 CNS, -11.3% (active); in the test with UACC-257 melanoma, 40.6%; with M14 melanoma, 20.3%; in the test on HCT-15 colon it was 6.88% (active); in the test on HT29 colon it was 26.2%. The growth in the test with SNB-75 CNS was -3.28% (active); with SNB-19 CNS, 26.3%; with U251 CNS, 33.7%; in the test on PC-3 prostate it was 25.9%; in the test on SK-MEL-5 melanoma, -57.2% (active); in the test with UACC-62 melanoma, 0.0448% (active). In addition, the growth is 13.1% in the test with LOX IMVI melanoma and 32.9% in the test with SK-MEL-28 melanoma.

The values above are taken from PubChem BioAssay (NCI).
